# PubChem BioAssay
# Results filed as inconclusive are left out. Calls of active or inactive are those of the source. Unless noted, the limit is not given here; nearly all actives have AC50 up to about 26 µM.
# Key:
# [1] = viability loss in pontine glioma line – cell-based, SU-DIPG-XVII, MIPE5.0, CellTiter-Glo, qHTS, dose response (AID 1347060); settings: CellTiter-Glo ATP luminescence;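 as to AC50: cells exposed to compound for 48 hours before viability readout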
# [2] = viability loss in pontine glioma line – cell-based, SU-DIPG-XIII, MIPE4.0, CellTiter-Glo, qHTS, dose response (AID 1347061; cut-off not given, nearly all actives have AC50 up to about 37 µM;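 also: cells exposed to compound for 48 hours before readout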); settings: CellTiter-Glo ATP luminescence
# [3] = viability loss in pontine glioma line – cell-based, JHH-DIPG-1, MIPE4.0, CellTiter-Glo, qHTS, dose response (AID 1347062; cut-off not given, nearly all actives have AC50 up to about 27 µM;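 as to AC50: cells exposed to compound for two days before readout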); settings: JHH-DIPG-1 viability, CellTiter-Glo ATP luminescence
# [4] = viability loss in pontine glioma line – cell-based, SU-DIPG-IV, MIPE4.0, CellTiter-Glo, qHTS, dose response (AID 1347063; cut-off not given, nearly all actives have AC50 up to about 30 µM;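 also: compound exposure lasted 48 hours before the viability readout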); settings: CellTiter-Glo ATP luminescence
# [5] = viability loss in pontine glioma line – cell-based, SU-DIPG-XIII, MIPE5.0, CellTiter-Glo, qHTS, dose response (AID 1347064; cut-off not given, nearly all actives have AC50 up to about 23 µM;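 as to AC50: cells exposed to compound for 48 hours before the viability read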); settings: CellTiter-Glo ATP luminescence
# [6] = viability loss in pontine glioma line – cell-based, SU-DIPG-XXV, MIPE5.0, CellTiter-Glo, qHTS, dose response (AID 1347065); settings: CellTiter-Glo ATP luminescence;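 also: cells exposed to compound for 48 hours before ATP readout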
# [7] = growth inhibition of DIPG cells – cell-based, MIPE4.0 library, CellTiter-Glo luminescence, qHTS (AID 1347066; cut-off not given, nearly all actives have AC50 up to about 30 µM;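 also: cells exposed to compound for 48 hours before readout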); settings: SU-DIPG-VI viability, CellTiter-Glo ATP luminescence
# [8] = JHH-DIPG-1 glioma cell viability, MIPE5.0 library, CellTiter-Glo luminescence, qHTS (AID 1347067); settings: JHH-DIPG-1 glioma viability, CellTiter-Glo ATP luminescence;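 also: cells exposed to compound for 48 hours before readout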
# [9] = compounds altering HSF1 focus formation in cells – imaging, Selleck Cancer Library (AID 1347162; in the data active = plate-normalised HSF1 focus index below about 0.46); settings: human cells, HSF1 nuclear foci imaging, at 10 µM; SSMD: measured here: HSF1 foci SSMD mean; cell count: measured here: cell number; plate-normalised HSF1 focus index: stronger effect = lower value
# [10] = growth inhibition of DIPG cells – cell-based, MIPE5.0 library, qHTS (AID 1347068; cut-off not given, nearly all actives have IC50 up to about 30 µM;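 as to IC50: cells exposed to compound for 48 hours before viability readout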); settings: SU-DIPG-XXV viability
# [11] = viability loss with induced miR-34 in A549 – imaging, A549 dox-inducible miR-34, nuclei and caspase counts, primary screen (AID 1347080;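 active = compounds whose cell count with miR-34 switched on is under 0.7 times the count with it off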); settings: A549 miR-34 inducible, Hoechst nuclei count, 48 h
# [12] = MELAS cybrid and Rieske KO viability enhancers – cell-based, MELAS cybrids, Rieske KO mouse fibroblasts, CellTiter-Glo, primary screen (AID 1508586;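 active = mean z-score across replicates of 1.96 or higher in either the MELAS or the Rieske mutant cell line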;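 also: z relative to plate mean and SD of compound and empty wells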); settings: low glucose
# [13] = growth inhibition, single agent or in combination, cell-based, chromothripsis tumors, cisplatin or BGB combos (AID 1671449; in the data active = inhibition above about 80%;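 also: cells exposed for 96 hours; 0% = vehicle DMSO and 100% = killing by high DMSO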); settings: LFS_MB_P medulloblastoma cells
# [14] = growth inhibition, single agent and combos, cell-based, chromothripsis tumors, cisplatin or BGB combos (AID 1671450; in the data active = inhibition above about 80%;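 also: cells exposed to compound for four days; 0% = vehicle DMSO and 100% = cell killing by high DMSO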); settings: HDN33 neuroblastoma cells, stronger effect = higher value
# [15] = growth inhibition, single agents and combos, ICB984, cell-based, cisplatin or BGB combos, synergistic combos for chromothripsis tumors (AID 1671451; call rule not given here;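 also: cells exposed for 96 hours before readout; 0% = vehicle DMSO and 100% = killing by high DMSO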); settings: ICB984 medulloblastoma cells, drug combinations, stronger effect = higher value
# [16] = growth inhibition, single agents and combos, HTB85, cell-based, BGB or cisplatin IC20 combos, synergistic combos for chromothripsis tumors (AID 1671453; in the data active = inhibition above about 80%;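 also: cells exposed for 96 hours before readout; 0% = vehicle DMSO and 100% = high DMSO killing control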); settings: HTB85 osteosarcoma cells, drug combinations, stronger effect = higher value
# [17] = growth inhibition, MDA-MB-436, cell-based, BGB or cisplatin combos, synergistic combos for chromothripsis tumors (AID 1671458; call rule not given here;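 also: cells exposed for 96 hours; 0% = vehicle DMSO and 100% = killing by high DMSO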); settings: MDA-MB-436 breast carcinoma growth inhibition, drug combinations, stronger effect = higher value
# [18] = BT084 cell growth, single and combined drugs, ICGC_MB145, cisplatin and BGB IC40 combos (AID 1671461; in the data active = inhibition above about 80%;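 also: cells exposed to drugs for 96 hours; 0% = vehicle DMSO and 100% = high DMSO full killing control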); settings: BT084 medulloblastoma cells, drug combinations, stronger effect = higher value
# [19] = RCMB18 cell growth, single agent and combined, cisplatin and BGB IC40 combos (AID 1671462; in the data active = inhibition above about 80%;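 also: cells exposed to compound for four days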); settings: RCMB18 medulloblastoma cells, stronger effect = higher value
smiles,measurement,setting,value
C[C@@H]1CCN(C(=O)CC#N)C[C@@H]1N(C)c1ncnc2[nH]ccc12,outcome,[1],inactive
same,outcome,[2],inactive
same,outcome,[3],inactive
same,outcome,[4],inactive
same,outcome,[5],inactive
same,outcome,[6],inactive
same,outcome,[7],inactive
same,outcome,[8],inactive
same,SSMD,[9],3.28
same,cell count,[9],7280
same,plate-normalised HSF1 focus index,[9],1.17 (inactive)
Cc1ccc(-c2ncn(-c3ccc(Nc4nccc(-c5cccc(N6CCOCC6)c5)n4)cc3)n2)cn1,AC50,[1],2350 nM (active)
same,AC50,[2],83.3 nM (active)
same,AC50,[3],93.5 nM (active)
same,AC50,[4],118 nM (active)
same,AC50,[5],2630 nM (active)
same,AC50,[6],2950 nM (active)
same,AC50,[8],2630 nM (active)
same,IC50,[10],16600 nM (active)
CCc1c(O)cc(O)c(C(=O)c2ccc(OCCN3CCOCC3)c(OC)c2)c1CC(=O)N(CCOC)CCOC,AC50,[1],235 nM (active)
same,AC50,[2],3320 nM (active)
same,AC50,[3],372 nM (active)
same,AC50,[4],1320 nM (active)
same,AC50,[5],833 nM (active)
same,AC50,[6],742 nM (active)
same,AC50,[8],742 nM (active)
same,outcome,[10],inactive
same,fold change,"[11]; stronger effect = lower value, cell number ratio, induced over uninduced",1.03 (inactive)
same,fold change,[11]; measured here: relative caspase fold change +Dox/-Dox,0.454
same,cell count,"[11]; measured here: total cells with miR-34 induction, stronger effect = lower value",3640
same,cell count,[11]; measured here: total cells without miR-34 induction,3520
same,z-score,"[12]; MELAS cybrid survival, CellTiter-Glo 48 h, stronger effect = higher value",-0.316 (inactive)
same,z-score,"[12]; Rieske KO mouse fibroblast survival, CellTiter-Glo 72 h",0.722
O=C(/C=C/c1ccc(CN(CCO)CCc2c[nH]c3ccccc23)cc1)NO,AC50,[1],525 nM (active)
same,AC50,[2],1180 nM (active)
same,AC50,[3],235 nM (active)
same,AC50,[4],935 nM (active)
same,AC50,[5],332 nM (active)
same,AC50,[6],295 nM (active)
same,AC50,[7],235 nM (active)
same,AC50,[8],417 nM (active)
same,outcome,[10],inactive
same,inhibition,"[13]; at 0.5 µM, stronger effect = higher value",-16.3% (inactive)
same,inhibition,"[13]; measured here: combination with BGB IC20, at 0.005 µM",-29.5%
same,inhibition,"[13]; measured here: combination with BGB IC40, at 0.005 µM",-69.2%
same,inhibition,"[13]; measured here: combination with BGB IC40, at 0.05 µM",-42.5%
same,inhibition,"[13]; measured here: combination with cisplatin, at 0.5 µM, stronger effect = higher value",-26.1%
same,inhibition,"[13]; measured here: combination with cisplatin, at 5 µM, stronger effect = higher value",114%
same,inhibition,"[14]; BGB combo, at 5 µM",99.9%
same,inhibition,[14]; at 0.5 µM,99.3% (active)
same,inhibition,"[14]; cisplatin combo, at 5 µM",99.9%
same,inhibition,"[14]; measured here: with BGB IC20 combination, at 0.5 µM",98.5%
same,inhibition,"[14]; measured here: with cisplatin IC20 combination, at 0.5 µM",99.7%
same,inhibition,"[14]; single agent, at 5 µM",99.9%
same,inhibition,"[15]; BGB IC20 combo, at 0.005 µM",71.4%
same,inhibition,"[15]; BGB IC40 combo, at 0.005 µM",89.6%
same,inhibition,"[15]; BGB IC40 combo, at 0.05 µM",100%
same,inhibition,[15]; at 0.5 µM,-29.4% (inactive)
same,inhibition,"[15]; cisplatin combo, at 0.05 µM",101%
same,inhibition,"[15]; cisplatin combo, at 0.5 µM",-36.3%
same,inhibition,"[15]; cisplatin combo, at 5 µM",-4.27%
same,inhibition,"[15]; measured here: 5 uM single agent, at 5 µM",13.8%
same,inhibition,[16]; at 0.5 µM,99.3% (active)
same,inhibition,"[16]; measured here: with BGB IC20, at 0.5 µM",98.7%
same,inhibition,"[16]; measured here: with BGB IC20, at 5 µM",99.9%
same,inhibition,"[16]; measured here: with cisplatin IC20, at 0.5 µM",99.9%
same,inhibition,"[16]; measured here: with cisplatin IC20, at 5 µM",99.9%
same,inhibition,"[16]; single agent, at 5 µM",99.9%
same,inhibition,[17]; at 0.5 µM,63.3% (inactive)
same,inhibition,"[17]; measured here: BGB combination, at 0.5 µM",55.8%
same,inhibition,"[17]; measured here: BGB combination, at 5 µM",59.7%
same,inhibition,"[17]; measured here: cisplatin combination, at 0.5 µM",60.4%
same,inhibition,"[17]; measured here: cisplatin combination, at 5 µM",75.3%
same,inhibition,[18]; at 0.5 µM,98.5% (active)
same,inhibition,"[18]; cisplatin combination, at 0.5 µM",101%
same,inhibition,"[18]; cisplatin combination, at 5 µM",104%
same,inhibition,"[18]; measured here: BGB IC40 combination 0.05 uM, at 0.05 µM",38.4%
same,inhibition,"[18]; single agent, at 5 µM",108%
same,inhibition,[19]; at 0.5 µM,82% (active)
same,inhibition,"[19]; cisplatin combo, at 5 µM",98.9%
same,inhibition,"[19]; measured here: BGB IC40 combination, at 0.05 µM",6.39%
same,inhibition,"[19]; measured here: combination with cisplatin, at 0.5 µM",90.4%
same,inhibition,"[19]; single agent, at 5 µM",96.9%
